In PubChem BioAssay (EPA / NIEHS):
Calls of active or inactive are those of the source. How the source made its calls: active means hit-call score of the fitted dose curve at least 0.9, where 1 is the maximum; inactive means score below 0.9.

Legend:
[1] = read-out: Monokine induced gamma interferon (MIG), CXCL9 (gene 4283); assay: BSK_3C_MIG: BioMAP Diversity Plus: 3C Assay for Monokine induced gamma interferon (MIG) Biomarker Activity (AID 2283021); conditions: primary human endothelial cells (HUVEC); actives raise or lower the signal;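 on AC50: MIG protein level measured by immunoassay in the treated endothelial cultures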
How it was run: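 Primary human umbilical vein endothelial cells in the 3C system were exposed to chemical for 24 h, after which MIG was quantified by ELISA. Activity was fitted bidirectionally against DMSO as negative control and baseline.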

[2] = BSK_3C_SRB: Viability Assessment in the BioMAP Diversity Plus: 3C Assay (AID 2283023); conditions: primary human endothelial cells (HUVEC);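 further: fitted both ways against DMSO so a hit may be signal rise or drop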
How it was run: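 Cytotoxicity readout in parallel HUVEC 3C cultures: after 24 h compound exposure, cells fixed with 10% TCA, stained with 0.1% SRB and read at 560 nm. Gain or loss relative to DMSO fitted.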

[3] = read-out: Matrix Metallopeptidase 1 (MMP1), MMP1 (gene 4312); assay: BSK_BE3C_MMP1: BioMAP Diversity Plus: BE3C Assay for Matrix Metallopeptidase 1 (MMP1) Biomarker Activity (AID 2283024); conditions: primary human bronchial epithelial cells; actives raise or lower the signal
How it was run: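 Primary human bronchial epithelial cells were dosed with test chemicals, and MMP1 levels were measured by ELISA 24 h later. Data were fitted bidirectionally against DMSO as the negative control and activity baseline.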

[4] = read-out: Pselectin, SELP (gene 6403); assay: BSK_4H_Pselectin: BioMAP Diversity Plus: 4H Assay for Pselectin Biomarker Activity (AID 2283026); conditions: primary human endothelial cells (HUVEC); actives raise or lower the signal
How it was run: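 Primary human umbilical vein endothelial cells were exposed to test chemical for 24 h, then cell-surface P-selectin was quantified by ELISA. Activity was fitted bidirectionally against DMSO as negative control and baseline.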

[5] = BSK_4H_SRB: Viability Assessment in the BioMAP Diversity Plus: 4H Assay (AID 2283027); conditions: primary human endothelial cells (HUVEC);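 further: cells exposed to compound for 24 h before staining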;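 on AC50: curves fitted both ways versus DMSO so AC50 may be loss or gain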
How it was run: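 Human umbilical vein endothelial cells were dosed with chemical and, after 24 h, fixed with 10% TCA, stained with 0.1% sulforhodamine B, and read at 560 nm to give total protein as a cytotoxicity measure. Bidirectional fitting relative to DMSO control.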

[6] = BSK_BE3C_SRB: Viability Assessment in the BioMAP Diversity Plus: BE3C Assay (AID 2283028); conditions: primary human bronchial epithelial cells
How it was run: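 Cytotoxicity read-out: SRB (0.1%) staining of TCA-fixed (10%) human lung bronchial epithelial cells, absorbance 560 nm, 24 h post-dosing. Curves fitted both directions relative to DMSO.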

[7] = read-out: Thrombomodulin, THBD (gene 7056); assay: BSK_3C_Thrombomodulin: BioMAP Diversity Plus: 3C Assay for Thrombomodulin Biomarker Activity (AID 2283029); conditions: primary human endothelial cells (HUVEC); actives raise or lower the signal
How it was run: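 Primary human umbilical vein endothelial cells (3C system) were exposed to chemical for 24 h, then thrombomodulin levels were measured by ELISA. Activity was fitted bidirectionally against the DMSO negative control as baseline.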

[8] = read-out: Urokinase-type plasminogen activator receptor (uPAR), PLAUR (gene 5329); assay: BSK_4H_uPAR: BioMAP Diversity Plus: 4H Assay for Urokinase-type plasminogen activator receptor (uPAR) Biomarker Activity (AID 2283030); conditions: primary human endothelial cells (HUVEC); actives raise or lower the signal
How it was run: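 uPAR level read by ELISA on HUVEC cultures (BioMAP 4H) 24 h post-dosing, analyzed for gain or loss relative to DMSO. Parallel SRB staining assessed overt cytotoxicity.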

[9] = read-out: Vascular endothelial growth factor receptor 2 (Homo sapiens) (UniProt P35968); assay: BSK_4H_VEGFRII: BioMAP Diversity Plus: 4H Assay for Vascular endothelial growth factor receptor 2 (VEGFR2) Biomarker Activity (AID 2283031); conditions: primary human endothelial cells (HUVEC); actives raise or lower the signal;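 on AC50: cell-surface VEGFR2 protein level quantified by ELISA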
How it was run: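 Measured by ELISA after 24 h of compound treatment: VEGFR2 on primary human umbilical vein endothelial cells, fitted in both directions relative to DMSO. Parallel cultures received SRB staining (560 nm) for overt cytotoxicity.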

[10] = read-out: Human Leukocyte Antigen - DR isotype (HLADR), HLA-DRA (gene 3122); assay: BSK_BE3C_HLADR: BioMAP Diversity Plus: BE3C Assay for Human Leukocyte Antigen - DR isotype (HLADR) Biomarker Activity (AID 2283032); conditions: primary human bronchial epithelial cells; actives raise or lower the signal
How it was run: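 Human primary bronchial epithelial cells in the BE3C system were exposed to chemicals for 24 h, after which HLA-DR levels were quantified by ELISA. Activity was fitted bidirectionally, gain or loss of signal, against DMSO as negative control and baseline.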

[11] = read-out: Vascular cell adhesion molecule 1 (VCAM1), VCAM1 (gene 7412); assay: BSK_4H_VCAM1: BioMAP Diversity Plus: 4H Assay for Vascular cell adhesion molecule 1 (VCAM1) Biomarker Activity (AID 2283033); conditions: primary human endothelial cells (HUVEC); actives raise or lower the signal
How it was run: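 Primary human umbilical vein endothelial cells were exposed to chemicals for 24 h, after which VCAM-1 was quantified by ELISA. Responses were fitted bidirectionally against DMSO as negative control and activity baseline.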

[12] = read-out: Monokine induced gamma interferon (MIG), CXCL9 (gene 4283); assay: BSK_BE3C_MIG: BioMAP Diversity Plus: BE3C Assay for Monokine induced gamma interferon (MIG) Biomarker Activity (AID 2283035); conditions: primary human bronchial epithelial cells; actives raise or lower the signal
How it was run: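 ELISA read-out of MIG in human lung bronchial epithelial primary cultures, 24 h post-dosing. Bidirectional curve fit vs DMSO baseline.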

[13] = read-out: Transforming growth factor beta 1 (TGFb1), TGFB1 (gene 7040); assay: BSK_BE3C_TGFb1: BioMAP Diversity Plus: BE3C Assay for Transforming growth factor beta 1 (TGFb1) Biomarker Activity (AID 2283036); conditions: primary human bronchial epithelial cells; actives raise or lower the signal
How it was run: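 Human primary bronchial epithelial cells (BE3C system) were dosed with chemical and TGF-b1 levels measured by ELISA at 24 h. Activity was fitted bidirectionally relative to DMSO negative control as baseline.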

[14] = read-out: Plasminogen activator inhibitor-1 (PAI1), SERPINE1 (gene 5054); assay: BSK_BE3C_PAI1: BioMAP Diversity Plus: BE3C Assay for Plasminogen activator inhibitor-1 (PAI1) Biomarker Activity (AID 2283037); conditions: primary human bronchial epithelial cells; actives raise or lower the signal
How it was run: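 Human primary bronchial epithelial cells were exposed to chemical for 24 h, then PAI-1 was quantified by ELISA. Activity was fitted bidirectionally relative to the DMSO negative control baseline.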

[15] = read-out: urokinase plasminogen activator (uPA), PLAU (gene 5328); assay: BSK_BE3C_uPA: BioMAP Diversity Plus: BE3C Assay for urokinase plasminogen activator (uPA) Biomarker Activity (AID 2283038); conditions: primary human bronchial epithelial cells; actives raise or lower the signal
How it was run: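 ELISA for uPA on human primary bronchial epithelial cultures 24 h post-treatment, gain or loss against DMSO. Parallel SRB staining (0.1% after 10% TCA fixation, 560 nm) assessed overt cytotoxicity.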

[16] = read-out: Urokinase-type plasminogen activator receptor (uPAR), PLAUR (gene 5329); assay: BSK_BE3C_uPAR: BioMAP Diversity Plus: BE3C Assay for Urokinase-type plasminogen activator receptor (uPAR) Biomarker Activity (AID 2283039); conditions: primary human bronchial epithelial cells; actives raise or lower the signal
How it was run: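 Primary human bronchial epithelial cells were dosed with chemical and harvested 24 h later; uPAR was quantified by ELISA. Activity was fitted bidirectionally against DMSO as negative control and baseline.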

[17] = read-out: Interleukin-6 (IL6), IL6 (gene 3569); assay: BSK_CASM3C_IL6: BioMAP Diversity Plus: CASM3C Assay for Interleukin-6 (IL6) Biomarker Activity for (AID 2283040); conditions: primary human coronary artery smooth muscle cells; actives raise or lower the signal
[18] = BSK_3C_Vis: BioMAP Diversity Plus: 3C Assay for Morphology Visualization (AID 2283025); conditions: primary human endothelial cells (HUVEC);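 further: fitted both ways so gain or loss versus DMSO counts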
How it was run: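 Human umbilical vein endothelial cells in the 3C system were imaged by light microscopy 24 h after chemical dosing to record cell morphology. Activity was fitted bidirectionally against DMSO as negative control and baseline; the endpoint serves as a background control.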

[19] = read-out: Interferon-gamma inducible Protein 10 (IP10), CXCL10 (gene 3627); assay: BSK_BE3C_IP10: BioMAP Diversity Plus: BE3C Assay for Interferon-gamma inducible Protein 10 (IP10) Biomarker Activity (AID 2283034); conditions: primary human bronchial epithelial cells; actives raise or lower the signal
How it was run: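 Human primary bronchial epithelial cells were exposed to chemicals for 24 hours, after which IP-10 levels were measured by ELISA. Data were fitted bidirectionally against DMSO, which served as the negative control and activity baseline.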

Measured: AC50

CCCCC(C#N)(Cn1cncn1)c1ccc(Cl)cc1 (centres undefined)
inactive: [1] | [2] | [3] | [4] | [5] | [6] | [7] | [8] | [9] | [10] | [11] | [12] | [13] | [14] | [15] | [16] | [17]

CS(=O)(=O)c1ccc(C(=O)C2C(=O)CCCC2=O)c([N+](=O)[O-])c1
inactive: [1] | [2] | [3] | [18] | [4] | [5] | [8] | [9] | [10] | [11] | [19] | [12] | [13] | [14] | [15] | [16] | [17]

Nc1cnn(-c2ccccc2)c(=O)c1Cl
inactive: [1] | [2] | [3] | [4] | [5] | [6] | [8] | [9] | [10] | [11] | [19] | [12] | [13] | [14] | [15] | [16] | [17]

COP(=O)(OC)O/C(C)=C/C(=O)N(C)C
inactive: [1] | [2] | [3] | [4] | [5] | [8] | [9] | [10] | [11] | [12] | [13] | [14] | [15] | [16] | [17]

CCOC(=O)C(C)OC(=O)c1cc(Oc2ccc(C(F)(F)F)cc2Cl)ccc1[N+](=O)[O-] (centres undefined)
inactive: [1] | [3] | [18] | [4] | [7] | [9] | [11] | [12] | [13] | [14] | [15] | [16] | [17]
active: [2] 13.3 µM | [5] 13.1 µM | [8] 10 µM | [10] 29.7 µM

CCCN(CC)CC1COC2(CCC(C(C)(C)C)CC2)O1 (centres undefined)
active: [16] 1.77 µM
inactive: [1] | [2] | [3] | [4] | [5] | [6] | [7] | [8] | [9] | [10] | [11] | [12] | [13] | [14] | [15] | [17]

CC(C)N1C(=O)N(c2ccccc2)CSC1=NC(C)(C)C
inactive: [1] | [7] | [9] | [12] | [13] | [14] | [15] | [17]
active: [2] 27.2 µM | [3] 25.8 µM | [4] 31.2 µM | [5] 31.2 µM | [8] 31.7 µM | [10] 28.9 µM | [11] 29.8 µM | [16] 33.7 µM

Clc1cccc(C(Cl)(Cl)Cl)n1
inactive: [1] | [2] | [3] | [18] | [4] | [5] | [8] | [9] | [10] | [11] | [19] | [12] | [13] | [14] | [15] | [16] | [17]

CCN(CC)C(=O)C(C)Oc1cccc2ccccc12 (centres undefined)
active: [2] 5.16 µM | [3] 5.25 µM
inactive: [1] | [4] | [5] | [6] | [8] | [9] | [10] | [11] | [12] | [13] | [14] | [15] | [16] | [17]

Cc1cc(C)nc(Nc2ccccc2)n1
inactive: [1] | [2] | [3] | [4] | [5] | [6] | [8] | [9] | [10] | [11] | [12] | [13] | [14] | [15] | [16] | [17]

Cc1c(COC(=O)[C@@H]2[C@H](/C=C(\Cl)C(F)(F)F)C2(C)C)cccc1-c1ccccc1
active: [2] 11.7 µM | [18] 0.28 µM | [4] 12.3 µM | [11] 3.91 µM
inactive: [1] | [3] | [5] | [8] | [9] | [10] | [12] | [13] | [14] | [15] | [16] | [17]

N#CN=C1SCCN1Cc1ccc(Cl)nc1
inactive: [1] | [2] | [3] | [4] | [5] | [6] | [8] | [9] | [10] | [11] | [19] | [12] | [13] | [14] | [15] | [16] | [17]

CCCCOCN(C(=O)CCl)c1c(CC)cccc1CC
active: [1] 32.9 µM | [2] 28.5 µM | [3] 33.2 µM | [4] 21.9 µM | [5] 28.2 µM | [7] 8.66 µM | [8] 38.8 µM | [9] 31.1 µM | [10] 29.8 µM | [11] 28.9 µM | [12] 36.5 µM | [13] 31.9 µM | [14] 30.7 µM | [15] 31.4 µM | [16] 32.2 µM | [17] 4.92 µM
